# Sampled rows, rich in hits. Any-hit rate of the full collection: about 8%.
# HCV inhibitor – blocks hepatitis C virus | Huh7.5.1 HCVcc-Cre infection, luciferase reporter, 44 h | Potency, µM (doses to about 41.8 µM), for the others: at the top dose activity change, negative = inhibition, hits mostly inhibitors | actives 3.4% (n = 340,000) | AID 651820; active = well fitted inhibition curve with a large enough effect; inconclusive = small, poorly fitted or top-dose-only effect, or another doubt; inactive = no such curve, though single readings can be large or run the other way; also: potency is read from the fitted curve at half-maximal effect; % is scaled to controls: 0 for no effect and ±100 for the full control effect
#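 Cells seeded at 1,000/well and cultured 4 h, then compounds added followed by HCVcc-Cre virus (~0.5 moi). After 44 h further culture, luciferase substrate was added, plates held 15 min at room temperature, and luminescence read for 15 sec.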
# Marburg entry inh – blocks Marburg virus binding to or entry into cells. Marburg virus pseudotyped entry inhibition, cell reporter. actives 1.8% (n = 300,000). Potency, µM (highest dose often 37.8 µM), inactives show top-dose activity change, negative = inhibition, actives largely listed as inhibitors; calls by dose curve; tested in HEK293 cells; also: potency is read from the fitted curve at half-maximal effect; % is scaled to controls: 0 for no effect and ±100 for the full control effect
# Lassa entry inh – Lassa virus entry inhibition; Potency, µM (titrated, usually from 37.9 µM), for inactives: top-dose activity change, negative = inhibition, most hits filed as inhibitors; Lassa virus pseudotype entry inhibition, cell reporter; actives 1.2% (n = 300,000); AID 540256; calls by dose curve; tested in HEK293 cells; also: potency is read from the fitted curve at half-maximal effect; % is scaled to controls: 0 for no effect and ±100 for the full control effect; nearly all actives have a fitted effect of over 50% in size
# HCMV antiviral – inhibitors of human cytomegalovirus; activity change, negative = inhibition, % at 57.5 µM; HFF cells, HCMV-luciferase reporter, 72 h; hits give low values; actives 4.5% (n = 410,000); in the data active = activity change below about -60%; inconclusive = no clear call, values can overlap the other calls; inactive = above about -39%; also: % is scaled to controls: 0 for no effect and ±100 for the full control effect
#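 Two-dose cell screen: HFF monolayers treated with compounds and infected with luciferase-expressing HCMV at 1 PFU/cell, 72 h at 37C, then lysed for luciferase measurement.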
# FMDV inh – antivirals against foot and mouth disease virus. Potency, µM (titrated, usually from 57.9 µM), for inactives: at the top dose activity change, negative = inhibition, most hits filed as inhibitors. AID 1159524. actives 1.2% (n = 410,000). FMDV antiviral cell-based qHTS; calls by dose curve; tested in HEK293T cells; also: read-out not given here; potency is read from the fitted curve at half-maximal effect; % is scaled to controls: 0 for no effect and ±100 for the full control effect; nearly all actives have a fitted effect of over 45% in size
# SARS PLpro yeast – blocks SARS-CoV papain-like protease in a yeast assay; actives 0.19% (n = 330,000); Potency, µM (doses to about 32.9 µM), for the others: at the highest dose activity, positive = growth rescue, usual class: activators; S. cerevisiae expressing SARS-CoV PLpro, growth rescue; calls by dose curve; also: potency is read from the fitted curve at half-maximal effect; 0% is about no effect; nearly all actives have a fitted effect of over 55% in size
# * = called active by the depositor; ? = inconclusive; · = not tested or not shown; [ ] = another dose, or the depositor's remark.
SMILES,HCV inhibitor,Marburg entry inh,Lassa entry inh,HCMV antiviral,FMDV inh,SARS PLpro yeast
O=C(O)CCC(=O)Nc1ccccc1C(=O)Nc1ccccc1,13.2%,19.3%,-4.8%,37.3,25.1%,15.2%
CCN(c1cccc(C(F)(F)F)c1)S(=O)(=O)c1ccc2c(c1)CCN2C(C)=O,?,?,17.8µM*,-33.6,?,4.6%
CC1N(C)c2cc(NC(=O)c3ccco3)c(P(=O)(Nc3ccc([N+](=O)[O-])cc3)N3CCOCC3)cc2C1(C)C (stereo not given),8.91µM*,?,?,?,-8.2%,-2.3%
COc1ccc2oc(C(=O)NCC(c3ccco3)N(C)C)c(C)c2c1 (stereo not given),-22.1%,0.3%,-7.0%[46.1 µM],-0.2,55.4%,-4.2%
Cc1ccccc1Cn1c(=O)n(CCc2ccccc2)c(=O)c2sc3ccccc3c21,·,1.1%[46.1 µM],20.0%[46.1 µM],16.9,21.6%,·
Cc1nn(-c2ccc(N3CCCCC3)nn2)c(C)c1CCC(=O)NCc1ccc(Cl)cc1,·,·,?,-33.6,0.0%,·
CCCCN(CC)C(=O)c1cc2c(=O)n3ccccc3nc2n1C,·,·,-2.1%[46.1 µM],40.2,20.4%,·
Cc1cc(NC(=O)CCl)nn1C,?,7.94µM*,?,?,35.5µM*,17.1%
COc1ccc(C(CC(=O)Nc2ccc(OC)c(OC)c2)N2Cc3ccccc3C2=O)cc1 (stereo not given),·,·,-16.2%[46.1 µM],25.2,11.6%,·
COc1cccc(NC(=O)CCN2CCN(CCO)CC2)c1,·,·,5.8%[46.1 µM],-0.1,-15.6%,·
COc1ccc(C(=O)c2cn(CC(=O)Nc3ccc4c(c3)OCO4)c3ccc(OC)cc3c2=O)cc1,·,-29.4%[46.1 µM],-24.1%[46.1 µM],-38.7,-1.0%,·
Cc1ccc(NC(=O)C2CCN(C(=O)c3cnn(-c4ccccc4)c3-n3cccc3)CC2)cc1C,·,-17.5%[46.1 µM],-14.0%[46.1 µM],-20.9,?,·
CCCN1C(=O)c2[nH]nc(-c3ccccc3O)c2C1c1cccc(OCc2ccccc2)c1 (stereo not given),·,?,?,-13.5,-24.5%,·
CC1(C)Oc2ccc3ccc(=O)oc3c2/C(=C/NNC(N)=O)C1=O,-14.2%,·,·,-94.9*,-13.7%,-13.8%
CCN1CCN(Cc2ccc(NC(=O)c3ccc(C)c(NC(=O)c4cncc(-c5cccs5)c4)c3)cc2C(F)(F)F)CC1,?,·,·,·,-15.7%,·
CC(=O)c1cccc(NC(=S)NCCC2=CCCCC2)c1,11.2µM*,?,?,?,-0.1%,15.3%
O=C(/C=C/c1ccccc1)NC(=S)NNC(=O)c1cnccn1,?,?,7.94µM*,-98.0*,2.5%,-14.0%
COc1ccccc1/C=C/C1(C(=O)NC2CCCC2)CC(=O)N1c1ccc(F)cc1 (stereo not given),?,5.8µM*,14.6µM*,-82.9*,?,0.8%
CCN1CCN(CC(O)COCc2ccccc2)CC1 (stereo not given),15.1%,23.5%,4.1%,10.9,-4.0%,7.2%
CC1(C)Oc2ccc3ccc(=O)oc3c2[C@@H](O)[C@H]1O,3.16µM*,·,·,-23.7,-14.5%,3.9%
OC(CNCc1ccccc1)c1ccccc1 (stereo not given),-18.9%,-26.4%,?,1.6,-3.5%,0.6%
Cc1ccc(C)c(CN2CCC3(CCC(CNC(=O)c4ccnn4C)O3)CC2)c1 (stereo not given),·,·,·,·,2.1%,·
CCCSc1ccc2nc(NC(=O)OC)[nH]c2c1,-21.0%,?,2.06µM*,-19.7,40.9%,-20.0%
COc1ccccc1NC(=S)NNC(=O)c1nn(C)c(C)c1Cl,17.9%,2.3%,21.3%,5.5,0.0%,7.9%
CCCc1cc(-c2n[nH]c(C(=O)OCC)c2-c2cscn2)c(O)cc1O,?,?,?,-86.8*,35.5µM*,5.8%
SMILES,HCV inhibitor,Marburg entry inh,Lassa entry inh,HCMV antiviral,FMDV inh,SARS PLpro yeast
Brc1ccc(CSc2nnc(-c3cccnc3)o2)cc1,0.2%,7.9%[46.1 µM],10.6%[46.1 µM],-68.3*,-12.2%,-1.3%
COc1cccc(OC)c1C1=NCC(=O)Nc2c1oc1ccc(Br)cc21,?,?,?,-94.8*,0.0%,19.2%
O=C(c1ccc(S(=O)(=O)NCc2ccco2)cc1)N1CCN(Cc2ccccc2)CC1,?,10.9%[46.1 µM],?,-34.4,-15.9%,-5.2%
COc1ccc(OC)c2sc(NC(=O)C(C)C)nc12,7.94µM*,·,·,-6.0,-8.8%,11.4%
CC(=O)Nc1ccc2c3c(cccc13)C(=O)N(c1ccccc1)C2=O,-5.5%,9.6%[46.1 µM],-15.6%[46.1 µM],-60.4*,19.2%,-1.0%
CCS(=O)(=O)N1CC(=O)N(c2cccc(Cl)c2)C(C)(C(=O)NC2CCCCCC2)C1 (stereo not given),·,·,17.2%[46.1 µM],-13.4,-8.9%,·
C#CCN(C[C@@H]1[C@@H](OC(=O)NC2CC2)[C@@H](OC(=O)NC2CC2)CN(C(=O)OC(C)C)N1C(=O)OC(C)C)S(=O)(=O)c1ccc(C)cc1,·,·,·,1.6,-1.3%,·
COc1ccc(/C=N/n2c(SC)nnc(C(C)(C)C)c2=O)cc1OC,10.2%,31.3%,-16.3%,-10.0,?,6.4%
CCN(C(=O)COC(=O)/C(=C/c1ccccc1)n1nnnc1C)C1CCCCC1,?,12.6µM*,-7.8%,?,22.4µM*,0.3%
CCOC(=O)Nc1cccnc1Sc1ccc(Cl)cc1,1.4%,-12.3%[46.1 µM],20.0%[46.1 µM],-10.3,-2.8%,·
CCCC(=O)NC(NC(=S)Nc1ccc(N=Nc2ccccc2)cc1)C(Cl)(Cl)Cl (stereo not given),10µM*,?,?,-70.1*,?,-12.6%
COc1ccc(NC(=O)CSc2nc(C)c3c(c2C#N)CCCC3)cc1,-28.7%,-14.5%,-12.6%,?,-16.7%,4.5%
O=C(O)c1ccc(N/N=C/c2cn(Cc3ccccc3F)c3ccccc23)cc1,6.2%,·,·,0.0,?,-1.7%
CC1CCN(c2ncnc3ccccc23)CC1,11.2µM*,-0.9%,-0.2%,-71.9*,?,-2.8%
O=C(Nc1ccc(Oc2ccccc2)nc1)C1CCN(Cc2ccco2)CC1,?,?,2.2%,-37.6,0.0%,0.0%
CCOC(=O)C1=C(c2ccccc2)c2ccc(OC)cc2N(S(=O)(=O)C(F)(F)F)C1C(=O)OCC (stereo not given),2µM*,·,·,-2.4,?,-11.2%
CCC(C)NC(=O)c1ccc2c(c1)nc1n2CCCCC1 (stereo not given),·,·,-4.1%[46.1 µM],27.4,30.0%,·
CCc1sc(NC(=O)C(C)C)nc1-c1ccccc1,-5.6%,1.8%[46.1 µM],?,-78.0*,-13.5%,-2.2%
CC(C)c1ccc(NC(=O)c2ccc(=O)n(Cc3ccccc3)c2)cc1,·,·,-27.0%[46.1 µM],-13.8,-8.1%,·
Cc1ccc(C)c(N2CCN(C(=O)c3ccc(CS(=O)(=O)c4ccccc4C)o3)CC2)c1,?,?,?,-15.9,?,-3.9%
c1ccc(N2CCN(c3nc4cc5c(cc4s3)OCCO5)CC2)cc1,?,23.4%,-0.5%,-16.6,7.3%,-6.7%
N#Cc1ccsc1NC(=O)c1cccc([N+](=O)[O-])c1,10µM*,-7.7%[46.1 µM],0.0%,27.3,-21.1%,1.4%
Cn1c(/C=C/c2ccc(Cl)cc2Cl)c([N+](=O)[O-])c(=O)n(C)c1=O,?,·,·,-98.0*,31.6µM*,-1.6%
[O-][n+]1ccccc1C(O)CSc1ccccc1 (stereo not given),·,·,·,-26.7,·,·
Cc1ccc(CSc2nnc(SCC(=O)N/N=C/C=C/c3ccccc3[N+](=O)[O-])s2)cc1,12.9%,?,?,-78.2*,0.0%,3.7%
Cc1cccc2cc(CN(Cc3ccco3)C(=O)c3ccco3)c(=O)[nH]c12,8.4%,-30.0%[46.1 µM],8.4%[46.1 µM],15.9,-1.5%,-0.5%
CCOC(=O)Cc1csc(NC(=O)c2c(C)noc2C)n1,-7.7%,·,·,-99.2*,-27.8%,·

# Screening data: PubChem BioAssay, National Center for Advancing Translational Sciences (NCATS)
